Results taken from PubChem BioAssay AID1159580 (chemical genetic matrix, 2015).
About 2,000 (36%) of roughly 5,500 compounds were called active. Not shown: some 18% with an inconclusive outcome. Rule as the data show it: active = normalized growth mostly below about 0.91 (no sharp cut-off); inconclusive = no clear call, values can overlap the other calls; inactive = mostly above about 0.92. The list shows a part of the results.

Assay: chemical genetic growth profiling, strain panel (AID 1159580);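 also: tested at 20 µM; growth read once vehicle control cultures reached saturation at 30 °C; 1 = growth at the plate median or of vehicle wells; lower values mean less growth of the strain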
Conditions: S. cerevisiae deletion strains, growth OD

Measured: normalized growth

CCCOc1ccccc1-c1nc2n[nH]nc2c(=O)[nH]1
inactive: locus YAL013W, strain DEP1, hits give low values 0.99 | locus YAL021C, strain ccr4, hits give low values 0.965 | locus YAL026C, strain drs2, hits give low values 1.02 | locus YAL030W, strain snc1, hits give low values 0.995 | locus YAL040C, strain CLN3, hits give low values 1.05 | locus YBL061C, strain skt5, hits give low values 1 | locus YBR009C, strain hhf1, hits give low values 1.03 | locus YBR021W, strain FUR4, hits give low values 0.996 | locus YBR023C, strain chs3, hits give low values 1 | locus YBR171W, strain sec66, hits give low values 1.01 | locus YBR229C, strain ROT2, hits give low values 1 | locus YBR231C, strain swc5, hits give low values 1.02 | locus YBR279W, strain paf1, hits give low values 1.01 | locus YCL011C, strain gbp2, hits give low values 1.01 | locus YCL016C, strain dcc1, hits give low values 1.01 | locus YCL029C, strain bik1, hits give low values 1.01 | locus YCL061C, strain MRC1 (second series), hits give low values 0.993 | locus YCL061C, strain MRC1, hits give low values 1 | locus YCL069W, strain vba3, hits give low values 0.992 | locus YCR088W, strain abp1, hits give low values 1 | locus YDL005C, strain med2, hits give low values 1 | locus YDL035C, strain GPR1, hits give low values 1.02 | locus YDL040C, strain nat1, hits give low values 0.991 | locus YDL074C, strain BRE1, hits give low values 1.01 | locus YDL101C, strain DUN1, hits give low values 1.01 | locus YDL134C, strain PPH21, hits give low values 1.01 | locus YDL185W, strain tfp1, hits give low values 1.01 | locus YDL192W, strain arf1, hits give low values 1.01 | locus YDR001C, strain nth1, hits give low values 0.998 | locus YDR069C, strain doa4, hits give low values 1.02 | locus YDR101C, strain arx1, hits give low values 1 | locus YDR137W, strain rgp1, hits give low values 1 | locus YDR159W, strain sac3, hits give low values 1.03 | locus YDR162C, strain NBP2, hits give low values 1.01 | locus YDR195W, strain ref2 1.04 | locus YDR297W, strain sur2, hits give low values 1 | locus YDR318W, strain mcm21, hits give low values 1.01 | locus YDR334W, strain swr1, hits give low values 1.01 | locus YDR335W, strain msn5, hits give low values 1 | locus YDR363W, strain ESC2, hits give low values 0.985 | locus YDR388W, hits give low values 1.02 | locus YDR392W, strain spt3, hits give low values 0.956 | locus YDR502C, strain sam2, hits give low values 1.01 | locus YEL003W, strain gim4, hits give low values 1.01 | locus YEL037C, strain rad23, hits give low values 0.998 | locus YEL061C, strain CIN8 (second series), hits give low values 1 | locus YEL061C, strain CIN8, hits give low values 1.01 | locus YER002W, strain NOP16, hits give low values 1.01 | locus YER015W, strain faa2, hits give low values 1.01 | locus YER016W, strain bim1, hits give low values 1.01 | locus YER110C, hits give low values 1.01 | locus YER111C, strain swi4, hits give low values 1.01 | locus YER155C, strain BEM2 (second series), hits give low values 1.05 | locus YER155C, strain BEM2, hits give low values 1 | locus YER167W, strain BCK2, hits give low values 1.01 | locus YFR010W, strain ubp6, hits give low values 1.01 | locus YGL078C, strain dbp3, hits give low values 1.01 | locus YGL086W, strain mad1, hits give low values 1 | locus YGL167C, strain pmr1, hits give low values 1.01 | locus YGL173C, strain kem1, hits give low values 1.01 | locus YGL227W, strain vid30, hits give low values 1.01 | locus YGL240W, strain doc1, hits give low values 1.05 | locus YGL248W, strain PDE1, hits give low values 0.981 | locus YGL253W, strain hxk2, hits give low values 1.01 | locus YGR078C, strain PAC10, hits give low values 1.01 | locus YGR135W, strain pre9, hits give low values 1.01 | locus YGR229C, strain SMI1, hits give low values 1.01 | locus YGR252W, strain gcn5, hits give low values 1.03 | locus YHR013C, strain ard1, hits give low values 0.978 | locus YHR027C, strain rpn1, hits give low values 1 | locus YHR030C, strain SLT2, hits give low values 1 | locus YHR079C, strain IRE1 (second series), hits give low values 1.01 | locus YHR094C, strain hxt1, hits give low values 1.02 | locus YHR129C, strain ARP1, hits give low values 1 | locus YHR142W, strain chs7, hits give low values 0.953 | locus YHR200W, strain rpn10, hits give low values 1.01 | locus YIL066C, strain RNR3, hits give low values 1 | locus YIL073C, strain SPO22, hits give low values 1.08 | locus YIL125W, strain kgd1, hits give low values 1 | locus YIR030C, strain dcg1, hits give low values 1.01 | locus YJL092W, strain hpr5, hits give low values 1 | locus YJL095W, strain BCK1 (second series), hits give low values 1.01 | locus YJL095W, strain BCK1, hits give low values 0.994 | locus YJL115W, strain asf1, hits give low values 1 | locus YJL129C, strain trk1, hits give low values 0.992 | locus YJL134W, strain LCB3, hits give low values 1.01 | locus YJL154C, strain vps35, hits give low values 0.999 | locus YJL164C, strain tpk1, hits give low values 0.987 | locus YJL166W, strain qcr8, hits give low values 1.01 | locus YJL168C, strain set2, hits give low values 1.01
